A short description of assay [1]: NCI Yeast Anticancer Drug Screen. Data for the rad50 strain (AID 155).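 Further: 0% = growth of vehicle-only cultures of the same strain.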 Conditions: S. cerevisiae rad50 strain growth inhibition, stronger effect = higher value. The method, boiled down: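 Inhibition values express reduced yeast growth in compound-treated cultures relative to vehicle-treated controls.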
Assay [2] is described as follows: NCI Yeast Anticancer Drug Screen. Data for the mec2-1 strain (AID 157). Conditions: S. cerevisiae mec2-1 strain, stronger effect = higher value. In a few lines: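 Growth inhibition is read against vehicle-treated controls after compound exposure of the mec2-1 yeast strain, which is defective in DNA damage repair or cell cycle control.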
Assay [3] is described as follows: NCI Yeast Anticancer Drug Screen. Data for the sgs1 mgt1 strain (AID 161).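 Further: 0% = growth of cultures given vehicle only.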 Conditions: S. cerevisiae sgs1 mgt1 strain, stronger effect = higher value. In a few lines: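 Percent growth inhibition was derived by comparing compound-exposed mutant yeast with vehicle-exposed cultures. The strain carries alterations in DNA damage repair.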
Assay [4] in a line: NCI Yeast Anticancer Drug Screen. Data for the cln2 rad14 strain (AID 165).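 Further: 0% = growth equal to vehicle treated cultures.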 Conditions: S. cerevisiae cln2 rad14 strain, stronger effect = higher value. The method, boiled down: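 Growth inhibition, relative to vehicle-treated controls, is the read-out. The test organism is a yeast strain with defined genetic alterations, cln2 rad14.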
The nature of assay [5]: NCI Yeast Anticancer Drug Screen. Data for the bub3 strain (AID 167). Conditions: S. cerevisiae bub3 mutant strain, stronger effect = higher value. In a few lines:
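Steps: expose the mutant yeast strain to compound; grow alongside vehicle-treated cultures; measure growth; express inhibition against the vehicle cultures.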

Assay [6] can be described thus: NCI Yeast Anticancer Drug Screen. Data for the mlh1 rad18 strain (AID 175). Conditions: S. cerevisiae mlh1 rad18 strain growth inhibition, stronger effect = higher value. In a few lines:
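Cells of a genetically altered yeast strain, deficient in DNA damage repair, were treated with compound. Their growth was then compared with that of vehicle-treated cultures to give inhibition.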

[7] abbreviates: at 5.0 µM (retest, dose inferred, filed as 0.5).
[8] abbreviates: at 50.0 µM (retest, dose inferred, filed as 5.0).

SMILES strings stand for the structures. “And” between values parts separate entries of the source, which are not always exact repeats. Identical values can stand only once. The panel holds about 79,000 compounds, 15% with a hit somewhere; the sample as a whole holds those more often. More than one record can exist for a structure, and the calls need not agree. The source made the active and inactive calls. No stated cut-off is given here; in the data, active means growth inhibition above about 70%; inactive means the rest.

For the compound `C/C(=N\N=C(\[Se])N1CCN(c2ccccn2)CC1)c1ccccn1`, the growth inhibition in assay [1] (setting [7]) was -2% (inactive); in assay [1] (setting [8]), 88% (active); in assay [1] (at 50.0 µM) it was 70.3% (active); in assay [2] (setting [7]) it was -1% (inactive); in assay [2] (setting [8]), 98% (active); in assay [2] (at 50.0 µM), 70% (inactive). The growth inhibition in assay [3] (setting [7]) was 5% (inactive); in assay [3] (setting [8]) it was 95% (active); in assay [3] (at 50.0 µM), 82% (active); in assay [4] (setting [7]), -9% (inactive); in assay [4] (setting [8]), 83% (active); in assay [4] (at 50.0 µM) it was 9.4% (inactive). Moreover, the growth inhibition is 9% (inactive) in assay [5] (setting [7]); 96% (active) in assay [5] (setting [8]); 93.2% (active) in assay [5] (at 50.0 µM); 59% (inactive) in assay [6] (setting [7]); 93% (active) in assay [6] (setting [8]); 78.2% (active) in assay [6] (at 50.0 µM).
With `COC(=O)C(CCCN=C(N)N[N+](=O)[O-])NC(=O)c1ccc2c(c1O)C(=O)c1ccccc1C2=O` (configuration not stated), the growth inhibition in assay [1] (setting [7]) was 8% (inactive); in assay [1] (setting [8]), 15% (inactive); in assay [1] (at 50.0 µM), 71.6% (active); in assay [2] (setting [7]) it was 4% (inactive); in assay [2] (setting [8]), 11% (inactive); in assay [2] (at 50.0 µM), 28.7% (inactive). Moreover, the growth inhibition in assay [3] (setting [7]) was 6% (inactive); in assay [3] (setting [8]) it was 18% (inactive); in assay [3] (at 50.0 µM), 68.6% (inactive); in assay [4] (setting [7]) it was -4% (inactive); in assay [4] (setting [8]) it was 3% (inactive); in assay [4] (at 50.0 µM), 47.9% (inactive). Moreover, the growth inhibition in assay [5] (setting [7]) was 2% (inactive); in assay [5] (setting [8]), 5% (inactive); in assay [5] (at 50.0 µM), 14.5% (inactive); in assay [6] (setting [7]), 5% (inactive); in assay [6] (setting [8]), 20% (inactive); in assay [6] (at 50.0 µM) it was 66.2% (inactive).
Take `CCCCCCCCC(=O)[O][Hg][c]1ccccc1`: the growth inhibition in assay [1] (setting [7]) was 99% (active); in assay [1] (setting [8]) it was 99% (active); in assay [1] (at 50.0 µM), 99.5% (active); in assay [2] (setting [7]), 100% (active); in assay [2] (setting [8]), 100% (active); in assay [2] (at 50.0 µM), 99.7% (active). The growth inhibition was 100% (active) in assay [3] (setting [7]); 99% (active) in assay [3] (setting [8]); 99.7% (active) in assay [3] (at 50.0 µM); 99% (active) in assay [4] (setting [7]); 99% (active) in assay [4] (setting [8]); 99.3% (active) in assay [4] (at 50.0 µM). For the same compound, the growth inhibition was 99% (active) in assay [5] (setting [7]); 100% (active) in assay [5] (setting [8]); 99.1% (active) in assay [5] (at 50.0 µM); 99% (active) in assay [6] (setting [7]); 100% (active) in assay [6] (setting [8]); 99.5% (active) in assay [6] (at 50.0 µM).
As for `CCC[CH2][Sn]1([CH2]CCC)[O]C(=O)c2cc(C)ccc2[O]1`, the growth inhibition in assay [1] (setting [7]) is 82% (active); in assay [1] (setting [8]), 97% (active); in assay [1] (at 50.0 µM), 88.8% (active); in assay [2] (setting [7]) it was 89% (active); in assay [2] (setting [8]) it was 98% (active); in assay [2] (at 50.0 µM), 90.8% (active). The growth inhibition in assay [3] (setting [7]) is 86% (active); in assay [3] (setting [8]), 98% (active); in assay [3] (at 50.0 µM), 91.5% (active); in assay [4] (setting [7]), 71% (active); in assay [4] (setting [8]), 97% (active); in assay [4] (at 50.0 µM), 89.3% (active). Further, the growth inhibition is 91% (active) in assay [5] (setting [7]); 98% (active) in assay [5] (setting [8]); 90.6% (active) in assay [5] (at 50.0 µM); 91% (active) in assay [6] (setting [7]); 98% (active) in assay [6] (setting [8]); 89% (active) in assay [6] (at 50.0 µM).
Consider `CN(/N=C/c1ccc(Cl)cc1)P(=O)(N1CC1)N1CC1`, for which the growth inhibition in assay [1] (setting [7]) was 24% (inactive); in assay [1] (setting [8]) it was 28% (inactive); in assay [1] (at 50.0 µM), -15.7% (inactive); in assay [2] (setting [7]) it was 14% (inactive); in assay [2] (setting [8]), 17% (inactive); in assay [2] (at 50.0 µM) it was -12.2% (inactive). In addition, the growth inhibition in assay [3] (setting [7]) was 18% (inactive); in assay [3] (setting [8]) it was 24% (inactive); in assay [3] (at 50.0 µM), -3.4% (inactive); in assay [4] (setting [7]), 31% (inactive); in assay [4] (setting [8]), 20% (inactive); in assay [4] (at 50.0 µM), 11.7% (inactive). Also, the growth inhibition is 18% (inactive) in assay [5] (setting [7]); 18% (inactive) in assay [5] (setting [8]); -0.25% (inactive) in assay [5] (at 50.0 µM); 23% (inactive) in assay [6] (setting [7]); 28% (inactive) in assay [6] (setting [8]); 0.65% (inactive) in assay [6] (at 50.0 µM).
In the case of `CCC1(O)C(=O)OCc2c1cc(C)[nH]c2=O` (configuration not stated), the growth inhibition in assay [1] (setting [7]) is -124% (inactive); in assay [1] (setting [8]), -25% (inactive); in assay [1] (at 50.0 µM) it was 0.75% (inactive); in assay [2] (setting [7]) it was -42% (inactive); in assay [2] (setting [8]) it was -45% (inactive); in assay [2] (at 50.0 µM) it was 0.1% (inactive). Also, the growth inhibition was -57% (inactive) in assay [3] (setting [7]); -45% (inactive) in assay [3] (setting [8]); -5.5% (inactive) in assay [3] (at 50.0 µM); -62% (inactive) in assay [4] (setting [7]); -64% (inactive) in assay [4] (setting [8]); 23.9% (inactive) in assay [4] (at 50.0 µM). Also, the growth inhibition is -75% (inactive) in assay [5] (setting [7]); -56% (inactive) in assay [5] (setting [8]); 4.45% (inactive) in assay [5] (at 50.0 µM); -157% (inactive) in assay [6] (setting [7]); -85% (inactive) in assay [6] (setting [8]); 4.95% (inactive) in assay [6] (at 50.0 µM).
For `CC(C)NCC(O)c1ccc(O)c(O)c1.[Pt].c1ccc([PH+](c2ccccc2)c2ccccc2)cc1.c1ccc([PH+](c2ccccc2)c2ccccc2)cc1`, the growth inhibition is -7% (inactive) in assay [1] (setting [7]); 99% (active) in assay [1] (setting [8]); 98.7% (active) in assay [1] (at 50.0 µM); -6% (inactive) in assay [2] (setting [7]); 98% (active) in assay [2] (setting [8]); 98.8% (active) in assay [2] (at 50.0 µM). The growth inhibition in assay [3] (setting [7]) was -8% (inactive); in assay [3] (setting [8]), 99% (active); in assay [3] (at 50.0 µM) it was 99% (active); in assay [4] (setting [7]), 11% (inactive); in assay [4] (setting [8]) it was 86% (active); in assay [4] (at 50.0 µM), 97.8% (active). The growth inhibition in assay [5] (setting [7]) was -26% (inactive); in assay [5] (setting [8]), 98% (active); in assay [5] (at 50.0 µM), 98.8% (active); in assay [6] (setting [7]), 9% (inactive); in assay [6] (setting [8]), 99% (active); in assay [6] (at 50.0 µM) it was 98.8% (active).
With `O=S(=O)(CCl)C(Cl)(Cl)Cl`, the growth inhibition in assay [1] (setting [7]) was 9% (inactive) and 5% (inactive); in assay [1] (setting [8]), 92% (active) and 61% (inactive); in assay [1] (at 50.0 µM), 94.5% (active) and 63.5% (inactive); in assay [2] (setting [7]), 13% (inactive) and -32% (inactive); in assay [2] (setting [8]) it was 66% (inactive) and 49% (inactive); in assay [2] (at 50.0 µM), 94.6% (active) and 62.2% (inactive). Moreover, the growth inhibition was 4% (inactive) and 3% (inactive) in assay [3] (setting [7]); 59% (inactive) and 67% (inactive) in assay [3] (setting [8]); 97% (active) and 51.5% (inactive) in assay [3] (at 50.0 µM); -2% (inactive) and 1% (inactive) in assay [4] (setting [7]); 44% (inactive) and 36% (inactive) in assay [4] (setting [8]); 83.6% (active) and 43.4% (inactive) in assay [4] (at 50.0 µM). Besides, the growth inhibition in assay [5] (setting [7]) is 36% (inactive) and 1% (inactive); in assay [5] (setting [8]), 80% (active) and 56% (inactive); in assay [5] (at 50.0 µM), 92.7% (active) and 67.8% (inactive); in assay [6] (setting [7]) it was 5% (inactive) and 4% (inactive); in assay [6] (setting [8]), 86% (active) and 73% (active); in assay [6] (at 50.0 µM) it was 95.8% (active) and 69.7% (inactive).
Take `Nc1nc(N)c(-c2ccc(Cl)c(Cl)c2)c(CCc2ccc(CNC(=O)c3ccc(S(=O)(=O)F)cc3)cc2)n1`: the growth inhibition in assay [1] (setting [7]) is -4% (inactive); in assay [1] (setting [8]), 87% (active); in assay [1] (at 50.0 µM), 46.7% (inactive); in assay [2] (setting [7]) it was 3% (inactive); in assay [2] (setting [8]), 66% (inactive); in assay [2] (at 50.0 µM), 96.5% (active). Also, the growth inhibition is 6% (inactive) in assay [3] (setting [7]); 98% (active) in assay [3] (setting [8]); 44% (inactive) in assay [3] (at 50.0 µM); -14% (inactive) in assay [4] (setting [7]); 88% (active) in assay [4] (setting [8]); 74.6% (active) in assay [4] (at 50.0 µM). The growth inhibition in assay [5] (setting [7]) is -17% (inactive); in assay [5] (setting [8]) it was 54% (inactive); in assay [5] (at 50.0 µM) it was 68.9% (inactive); in assay [6] (setting [7]) it was 22% (inactive); in assay [6] (setting [8]), 96% (active); in assay [6] (at 50.0 µM), 76.2% (active).

Source of the values: PubChem BioAssay (NCI).
